The results in this text go back to ChEMBL document CHEMBL3988442, “University of Dundee, Small-Polar-MMV Screening Library” (2021).

For some of these results: Potency and affinity values are given separately.

Design in all cases: scale not given: direction of the effect not stated beside the values
Experiment [1] deals with Protein translocase subunit SecA (Escherichia coli (strain K12)) (UniProt P10408). The experiment is described as follows: Assay to Identify E. coli SecA ATPase Inhibitors. Format: functional. The settings on record: 30 µM.
Protein translocase subunit SecA (Escherichia coli (strain K12)), sequence (P10408 whole entry): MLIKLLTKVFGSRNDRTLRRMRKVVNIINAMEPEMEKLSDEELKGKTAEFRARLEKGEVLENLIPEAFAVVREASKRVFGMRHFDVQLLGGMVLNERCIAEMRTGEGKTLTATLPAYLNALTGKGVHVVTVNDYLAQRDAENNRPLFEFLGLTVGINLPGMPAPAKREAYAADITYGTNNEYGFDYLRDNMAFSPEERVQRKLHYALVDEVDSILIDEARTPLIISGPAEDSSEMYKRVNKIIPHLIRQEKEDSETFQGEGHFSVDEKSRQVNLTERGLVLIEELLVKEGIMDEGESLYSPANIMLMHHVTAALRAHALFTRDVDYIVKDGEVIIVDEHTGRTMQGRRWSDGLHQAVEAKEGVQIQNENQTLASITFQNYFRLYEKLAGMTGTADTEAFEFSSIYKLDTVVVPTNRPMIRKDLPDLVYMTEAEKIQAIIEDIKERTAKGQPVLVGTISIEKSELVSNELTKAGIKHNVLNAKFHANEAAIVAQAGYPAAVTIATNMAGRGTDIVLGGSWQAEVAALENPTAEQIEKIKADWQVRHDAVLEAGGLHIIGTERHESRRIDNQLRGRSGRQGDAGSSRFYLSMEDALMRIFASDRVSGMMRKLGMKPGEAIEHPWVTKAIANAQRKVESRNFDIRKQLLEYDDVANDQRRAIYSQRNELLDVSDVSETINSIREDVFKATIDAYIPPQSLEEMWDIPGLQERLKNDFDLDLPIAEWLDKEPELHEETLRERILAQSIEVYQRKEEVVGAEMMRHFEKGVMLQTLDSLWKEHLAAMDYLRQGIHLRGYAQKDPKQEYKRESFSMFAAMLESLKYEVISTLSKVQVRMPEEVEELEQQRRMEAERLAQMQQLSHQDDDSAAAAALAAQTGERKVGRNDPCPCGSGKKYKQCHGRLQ
For experiment [2], the target named is T1, Ubiquitin-activating enzyme e1, putative (Leishmania donovani (strain BPK282A1)) (UniProt E9BSI1).
T1 sequence (whole entry): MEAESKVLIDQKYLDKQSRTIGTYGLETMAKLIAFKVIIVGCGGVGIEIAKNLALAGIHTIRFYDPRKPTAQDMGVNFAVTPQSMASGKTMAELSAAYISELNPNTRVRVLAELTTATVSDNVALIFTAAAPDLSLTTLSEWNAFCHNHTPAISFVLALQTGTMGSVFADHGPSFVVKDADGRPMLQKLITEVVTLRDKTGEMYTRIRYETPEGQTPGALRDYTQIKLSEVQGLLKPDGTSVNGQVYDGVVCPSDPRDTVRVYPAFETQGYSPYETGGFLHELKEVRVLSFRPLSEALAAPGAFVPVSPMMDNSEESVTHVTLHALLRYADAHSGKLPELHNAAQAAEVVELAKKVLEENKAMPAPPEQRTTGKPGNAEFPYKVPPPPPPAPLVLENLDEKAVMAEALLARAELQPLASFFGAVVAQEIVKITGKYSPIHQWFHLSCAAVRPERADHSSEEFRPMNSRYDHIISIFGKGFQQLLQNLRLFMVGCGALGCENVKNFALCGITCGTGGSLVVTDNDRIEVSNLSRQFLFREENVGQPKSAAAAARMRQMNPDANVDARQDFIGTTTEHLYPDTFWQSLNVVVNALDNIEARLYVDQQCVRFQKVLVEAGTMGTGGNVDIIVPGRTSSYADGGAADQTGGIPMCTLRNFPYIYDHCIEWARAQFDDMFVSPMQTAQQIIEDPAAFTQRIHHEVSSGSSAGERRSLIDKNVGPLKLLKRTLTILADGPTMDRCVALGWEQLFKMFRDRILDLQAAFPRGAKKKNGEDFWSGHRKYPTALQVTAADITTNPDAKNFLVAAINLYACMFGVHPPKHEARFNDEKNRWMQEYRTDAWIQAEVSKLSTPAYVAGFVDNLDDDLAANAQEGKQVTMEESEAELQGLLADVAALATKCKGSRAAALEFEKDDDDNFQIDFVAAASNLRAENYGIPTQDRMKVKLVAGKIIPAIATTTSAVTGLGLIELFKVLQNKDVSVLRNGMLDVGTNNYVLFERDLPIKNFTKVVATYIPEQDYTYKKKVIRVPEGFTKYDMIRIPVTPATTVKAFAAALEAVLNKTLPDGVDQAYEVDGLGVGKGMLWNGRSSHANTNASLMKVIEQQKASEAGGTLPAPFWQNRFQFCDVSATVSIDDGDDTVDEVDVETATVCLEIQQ
The experiment is described as follows: Leishmania donovani Ubiquitin Activating Enzyme (LdE1). The settings on record: 30 µM. Format: functional.

Experiment [3] has as its target AMP-activated protein kinase, AMPK (Homo sapiens) (UniProt P54646+O43741+P54619+Q9UGJ0+Q9Y478+Q13131+Q9UGI9). The experiment is described as follows: AMP-dependent Kinase enzyme assay. An in vitro enzyme assay that detects ADP turnover that is directly proportional to AMPK activity. This uses naive AMPK that is activated during the assay with MK-8722. Format: functional. The settings on record: 30 µM.

Experiment [4] concerns the target Sialic acid-binding Ig-like lectin 9 (Homo sapiens) (UniProt Q9Y336). The experiment is described as follows: Hs-Siglec9 ALPHAscreen SOP 20170721. Particulars: 10 µM. Background: Bead proximity is the source of the signal in Alpha formats.
The subject of experiment [5] is Trypanosoma cruzi. Nature of the experiment: Trypanosoma cruzi phosphomannomutase and mannose-1-phosphate guanylyltransferase assay. The format is functional. Particulars: 10 µM.
Experiment [6] has as its target T2, Arginase-2, mitochondrial (Homo sapiens) (UniProt P78540).
T2 sequence (whole entry): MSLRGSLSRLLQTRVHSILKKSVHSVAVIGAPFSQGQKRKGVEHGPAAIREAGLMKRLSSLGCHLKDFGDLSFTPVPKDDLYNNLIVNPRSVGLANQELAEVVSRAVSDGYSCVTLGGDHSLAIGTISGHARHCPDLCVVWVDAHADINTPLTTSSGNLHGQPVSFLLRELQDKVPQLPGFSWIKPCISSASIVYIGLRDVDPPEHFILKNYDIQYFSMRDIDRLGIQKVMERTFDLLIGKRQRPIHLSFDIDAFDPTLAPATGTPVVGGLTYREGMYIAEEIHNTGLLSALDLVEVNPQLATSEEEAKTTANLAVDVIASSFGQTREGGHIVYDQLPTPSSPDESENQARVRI
The experiment is described as follows: in vitro enzyme assay to detect the production of urea directly proportional to the activity of Arginase II. Also: in the data most compounds retested in dose-response had high values. Particulars: 33.3 µM. The format is functional.

Experiment [7] has as its target T3, Proteasome subunit beta (Trypanosoma cruzi) (UniProt O96673).
T3 sequence (whole entry): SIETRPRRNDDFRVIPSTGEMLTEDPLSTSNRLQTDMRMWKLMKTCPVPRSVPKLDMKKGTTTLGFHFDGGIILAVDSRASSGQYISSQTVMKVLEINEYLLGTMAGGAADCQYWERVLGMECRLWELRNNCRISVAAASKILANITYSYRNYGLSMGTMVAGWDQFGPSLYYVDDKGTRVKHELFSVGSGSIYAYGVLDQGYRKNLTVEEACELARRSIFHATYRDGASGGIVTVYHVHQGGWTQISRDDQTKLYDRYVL
The experiment is described as follows: Trypanosoma cruzi proteasome chymotrypsin-like activity (TcProtChymo) assay. Also: in the data most compounds retested in dose-response had high values. The format is functional. Particulars: 9.37 µM.

The species named for experiment [8] is Homo sapiens. The experiment is described as follows: To identify inhibition of the IFN signalling (Jak-Stat) pathway via expression of an eGFP reporter gene under the control of an IFN-stimulated response element (ISRE) containing MxA promoter. Format: functional. The settings on record: 30 µM. (In general: A reporter such as luciferase makes a cellular process visible.)

Experiment [9] addresses T4, Tyrosyl-tRNA synthetase, putative (Trypanosoma cruzi (strain CL Brener)) (UniProt Q4DSP6).
T4 sequence (whole entry): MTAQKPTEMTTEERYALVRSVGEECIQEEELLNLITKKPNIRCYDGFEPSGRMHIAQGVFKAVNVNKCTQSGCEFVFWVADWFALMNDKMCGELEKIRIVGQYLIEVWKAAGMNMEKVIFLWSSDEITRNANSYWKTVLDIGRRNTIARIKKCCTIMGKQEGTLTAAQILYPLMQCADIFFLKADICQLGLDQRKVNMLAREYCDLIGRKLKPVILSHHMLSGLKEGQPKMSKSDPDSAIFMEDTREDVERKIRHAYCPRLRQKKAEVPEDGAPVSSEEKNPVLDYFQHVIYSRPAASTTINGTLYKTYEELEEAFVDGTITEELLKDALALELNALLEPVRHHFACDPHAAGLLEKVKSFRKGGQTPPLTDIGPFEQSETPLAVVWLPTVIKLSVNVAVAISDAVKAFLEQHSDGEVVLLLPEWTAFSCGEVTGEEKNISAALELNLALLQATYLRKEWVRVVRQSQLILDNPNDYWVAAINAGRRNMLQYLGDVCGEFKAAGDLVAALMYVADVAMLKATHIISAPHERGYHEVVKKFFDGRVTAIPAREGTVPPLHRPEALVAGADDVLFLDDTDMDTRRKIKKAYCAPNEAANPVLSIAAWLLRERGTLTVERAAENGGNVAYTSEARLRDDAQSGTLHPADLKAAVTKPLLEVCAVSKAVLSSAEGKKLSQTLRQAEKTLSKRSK
The experiment is described as follows: Trypanosoma cruzi tyrosyl tRNA synthetase (TcYRS) _High Tyrosine SOP. Also: in the data most compounds retested in dose-response had high values. Format: functional. Particulars: 30 µM.

Experiment [10] addresses T4, Tyrosyl-tRNA synthetase, putative (Trypanosoma cruzi (strain CL Brener)). Nature of the experiment: Trypanosoma cruzi tyrosyl tRNA synthetase (TcYRS) SOP. The format is functional. Particulars: 30 µM.
The target of experiment [11] is Chromo domain-containing protein 1 (Saccharomyces cerevisiae (strain ATCC 204508 / S288c) (Baker's yeast)) (UniProt P32657). The experiment is described as follows: ScCHD-1 Enzyme Inhibition Assay. Also: in the data most compounds retested in dose-response had high values. The format is functional. The settings on record: 30 µM.
Chromo domain-containing protein 1 (Saccharomyces cerevisiae (strain ATCC 204508 / S288c) (Baker's yeast)), sequence (P32657 whole entry, the tested form may be a part): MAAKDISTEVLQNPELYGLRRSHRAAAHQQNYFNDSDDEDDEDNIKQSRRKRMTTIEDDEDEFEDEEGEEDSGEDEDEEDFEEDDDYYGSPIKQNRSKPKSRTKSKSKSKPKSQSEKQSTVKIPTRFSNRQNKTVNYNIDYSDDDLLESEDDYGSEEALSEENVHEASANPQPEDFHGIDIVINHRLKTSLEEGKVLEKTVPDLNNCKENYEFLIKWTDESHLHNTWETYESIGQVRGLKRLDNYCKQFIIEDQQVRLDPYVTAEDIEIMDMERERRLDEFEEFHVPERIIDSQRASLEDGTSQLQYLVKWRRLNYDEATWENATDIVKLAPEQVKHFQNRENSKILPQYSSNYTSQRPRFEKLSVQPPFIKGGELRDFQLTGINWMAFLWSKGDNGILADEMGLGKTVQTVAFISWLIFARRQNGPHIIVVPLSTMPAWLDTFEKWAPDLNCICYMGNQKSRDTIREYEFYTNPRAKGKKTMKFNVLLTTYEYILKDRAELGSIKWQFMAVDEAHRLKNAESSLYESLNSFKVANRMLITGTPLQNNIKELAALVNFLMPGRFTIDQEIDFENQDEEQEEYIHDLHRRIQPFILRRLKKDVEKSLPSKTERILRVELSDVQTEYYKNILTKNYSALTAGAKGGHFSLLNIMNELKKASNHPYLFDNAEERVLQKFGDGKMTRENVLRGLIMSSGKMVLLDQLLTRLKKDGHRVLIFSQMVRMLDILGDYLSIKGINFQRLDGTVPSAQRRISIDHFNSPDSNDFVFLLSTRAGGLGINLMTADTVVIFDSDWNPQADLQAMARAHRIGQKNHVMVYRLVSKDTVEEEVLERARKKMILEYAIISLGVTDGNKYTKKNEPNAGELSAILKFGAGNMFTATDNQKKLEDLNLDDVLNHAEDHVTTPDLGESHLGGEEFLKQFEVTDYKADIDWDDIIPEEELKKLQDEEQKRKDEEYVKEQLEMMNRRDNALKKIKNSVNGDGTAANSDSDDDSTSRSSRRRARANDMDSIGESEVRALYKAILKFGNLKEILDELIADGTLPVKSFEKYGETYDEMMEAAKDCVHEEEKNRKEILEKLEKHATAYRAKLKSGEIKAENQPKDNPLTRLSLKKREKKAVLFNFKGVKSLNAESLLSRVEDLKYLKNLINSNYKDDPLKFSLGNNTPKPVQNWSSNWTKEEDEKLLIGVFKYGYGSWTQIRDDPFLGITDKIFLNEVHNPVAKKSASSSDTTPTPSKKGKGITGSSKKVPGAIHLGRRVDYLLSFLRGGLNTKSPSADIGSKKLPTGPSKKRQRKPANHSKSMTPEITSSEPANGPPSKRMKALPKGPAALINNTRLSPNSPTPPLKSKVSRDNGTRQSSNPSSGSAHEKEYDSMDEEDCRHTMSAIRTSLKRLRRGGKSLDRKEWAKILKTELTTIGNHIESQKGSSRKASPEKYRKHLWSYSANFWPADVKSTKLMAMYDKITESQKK

Sialic acid-binding Ig-like lectin 9 (Homo sapiens), sequence (Q9Y336 whole entry): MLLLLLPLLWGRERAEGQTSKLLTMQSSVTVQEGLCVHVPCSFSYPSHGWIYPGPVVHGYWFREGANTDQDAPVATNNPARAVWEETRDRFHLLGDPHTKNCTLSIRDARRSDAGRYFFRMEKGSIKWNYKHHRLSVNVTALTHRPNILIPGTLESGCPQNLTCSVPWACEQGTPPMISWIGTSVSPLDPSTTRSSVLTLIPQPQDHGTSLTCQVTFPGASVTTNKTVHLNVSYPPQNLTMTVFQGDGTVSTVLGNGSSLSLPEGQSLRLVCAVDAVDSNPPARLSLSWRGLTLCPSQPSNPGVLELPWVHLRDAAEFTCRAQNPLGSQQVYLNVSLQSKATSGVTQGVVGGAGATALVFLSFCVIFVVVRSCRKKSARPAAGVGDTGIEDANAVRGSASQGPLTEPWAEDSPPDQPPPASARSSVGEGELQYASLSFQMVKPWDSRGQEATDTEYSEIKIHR

`Cc1noc(C)c1C(=O)NCc1ccnc(OCC(F)(F)F)c1`: the Percent Effect was -3.23% in experiment [1]; 26.3% in experiment [2]; -1.27% in [3]; 0.107% in experiment [4]; 7.52% in [5]; 0% in experiment [6]. Moreover, the Percent Effect in experiment [7] is 11.2%; in [8], 10.2%; in experiment [9], 7.35%; in experiment [10] it was 9.76%; in experiment [11], -11%.

In the case of `Cc1c(C)n(Cc2ccncc2)c2nc3c(c(N)c12)CCCCC3`, the Percent Effect in experiment [1] is -2.06%; in experiment [2], 6.67%; in experiment [3], 9.29%; in [4] it was 1.27%; in experiment [5], 9.43%; in [6], -1.94%. Further, the Percent Effect in experiment [7] is 15.3%; in [8], 43.7%; in [9], 3.17%; in experiment [10], 12.8%; in experiment [11], -10.9%.

`CCn1cc(CN2CCCN(C(=O)c3sccc3C#N)CC2)cn1`: the Percent Effect is -4.12% in experiment [1]; 2.53% in experiment [2]; -2.86% in experiment [3]; -2.29% in experiment [4]; -1.04% in experiment [5]; -1.14% in experiment [6]. Also, the Percent Effect in experiment [7] was -7.94%; in [8] it was -14%; in experiment [9], 2.46%; in [10], 3.8%; in [11] it was 4.04%.

With `Cc1nc(-c2ccsc2)ccc1C(=O)NCCC1CCCO1` (stereo unspecified), the Percent Effect in experiment [1] is -8.67%; in experiment [2] it was 0%; in experiment [3] it was -8.2%; in experiment [4], 10%; in [5] it was 9.77%; in experiment [6], -1.92%. Further, the Percent Effect in experiment [7] is 3.51%; in [8], -2.44%; in experiment [9], 4.41%; in experiment [10], 9.76%; in experiment [11], -10.2%.

Turning to `Cc1ccn(-c2ccccc2NCc2ccccn2)n1`, the Percent Effect in experiment [1] is -1.21%; in experiment [2] it was 0%; in experiment [3] it was 23.2%; in experiment [4], 4.37%; in experiment [5], 3.13%; in [6] it was 2.27%. For the same molecule, the Percent Effect was 0.532% in experiment [7]; 2.69% in experiment [8]; 4.3% in [9]; 10% in experiment [10]; -1.77% in experiment [11].

`COc1ccnc(C(=O)N2CCCC(c3noc(C)n3)C2)c1` (stereo unspecified): the Percent Effect is -0.16% in experiment [1]; -7.59% in experiment [2]; 1.48% in experiment [3]; 5.56% in [4]; -0.85% in experiment [5]; 0.76% in experiment [6]. In addition, the Percent Effect in experiment [7] was 3.03%; in [8], -3.33%; in [9] it was -2.46%; in [10], -1.27%; in [11] it was -3.23%.

Take `Cc1nc(NC(=O)CN2CCc3c(nc(C(C)C)n3C)C2)sc1C`: the Percent Effect in experiment [1] was -3.02%; in experiment [2] it was 5.41%; in experiment [3] it was -2.02%; in [4], 11%; in [5] it was 8.69%; in [6], -1.43%. Also, the Percent Effect in [7] was 19.8%; in experiment [8], 15%; in [9], 6.88%; in experiment [10], 19.5%; in experiment [11], -1.68%.

Take `CNC(=O)C1Cn2ccnc2C2(CCN(Cc3cccnc3)CC2)O1` (stereo unspecified): the Percent Effect in [1] was -4.76%; in [2] it was 10.8%; in experiment [3], 2.08%; in experiment [4] it was 2.7%; in [5] it was -0.684%; in [6] it was -0.319%. The Percent Effect is 23.4% in experiment [7]; -1.62% in [8]; 9.73% in [9]; 25.6% in experiment [10]; -0.425% in experiment [11].

In the case of `OC(CN1CCC(c2ccn[nH]2)CC1)c1cccc(F)c1` (stereo unspecified), the Percent Effect in experiment [1] was 1.18%; in [2] it was 12.7%; in experiment [3], 4.09%; in experiment [4], 4.6%; in experiment [5], -3.49%; in [6], 6.84%. For the same molecule, the Percent Effect in experiment [7] was 6.31%; in experiment [8], 13.5%; in [9], 5.42%; in experiment [10], 11.4%; in [11], -4.54%.

As to `O=C1CO[C@@H]2CN(CC3CCOCC3)C[C@H]2N1CC1CC1`, the Percent Effect is -3.37% in [1]; 10.8% in experiment [2]; 5.33% in [3]; -0.714% in experiment [4]; -5.18% in [5]; 5.41% in experiment [6]. For the same molecule, the Percent Effect in [7] is 20.1%; in experiment [8], 10.6%; in [9], 5.41%; in experiment [10] it was 17.9%; in [11] it was 3.58%.

For `CCN1CC(C(=O)NCc2ccnc(-n3ccnc3C)c2)CC1=O` (stereo unspecified), the Percent Effect is -2.69% in experiment [1]; 0% in experiment [2]; -12.9% in [3]; -7.63% in [4]; 0% in [5]; -3.18% in experiment [6]. For the same molecule, the Percent Effect in experiment [7] is 3.02%; in [8], 20.3%; in experiment [9] it was -1.07%; in experiment [10], -2.5%; in [11] it was -4.95%.
